Casp6 inh – human caspase-6 inhibitors, primary screen, biochemical, VEID-R110 fluorescence, single point, set 2. P55212. purified caspase-6, Z-VEID-R110 cleavage fluorescence. inhibition, % at 12.5 µM. hit rate 0.53% among 350,000. AID 686996, 2013;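 active = mean inhibition across replicates at least about 35%, with every replicate also reaching that limit, limit read from the data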;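 also: 0% = median of neutral control wells and 100% = no fluorescence left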
Target sequence (P55212 24-179 limits assumed): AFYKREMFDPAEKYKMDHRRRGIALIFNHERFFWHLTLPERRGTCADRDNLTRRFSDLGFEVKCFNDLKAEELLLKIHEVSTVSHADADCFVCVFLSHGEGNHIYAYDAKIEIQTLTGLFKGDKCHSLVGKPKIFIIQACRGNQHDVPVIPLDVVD
Target sequence (P55212 194-293 limits assumed): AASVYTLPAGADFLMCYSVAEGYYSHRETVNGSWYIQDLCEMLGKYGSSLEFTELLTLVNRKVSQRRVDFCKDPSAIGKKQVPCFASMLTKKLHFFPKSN
FGF22 binding – binders of human FGF22 protein, primary screen, FGF22 synaptogenesis inhibitor project, biophysical, thermal shift, single point. activity (Tm shift, normalised), % at 9.99 µM. recombinant FGF22 thermal shift, SYPRO orange fluorescence; percent of sucrose octasulfate shift, DMSO zero. AID 651658, 2012. hit rate 1.5% among 340,000;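 active = mean Tm shift, scaled 0 neutral to 100 positive control, at about 1.3% or above, every replicate too, limit read from the data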
INS-1E GSIS act – GLuc luminescence reporter in INS-1E cells, primary screen for activators of glucose-dependent secretion of insulin; INS-1E GLuc reporter insulin secretion, 2-3 h; AID 743287, 2014; hit rate 0.61% among 370,000; activation, % at 16.6 µM;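 active = lowest replicate activation of at least 40%, so every replicate reaches that level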;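 also: 0% = median of neutral control wells and 100% = median of IBMX positive control wells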
SIRT5 block – SIRT5 desuccinylase inhibitors, primary screen, biochemical, fluorescence imaging, single point, set 5. NAD-dependent protein deacylase sirtuin-5, mitochondrial (Homo sapiens), Q9NXA8. Purified SirT5, succinyl-peptide AMC, trypsin-coupled fluorescence. inhibition, % at 15 µM. hit rate 1.1% among 330,000. AID 652115, 2013; in the data active = inhibition above about 15%
Target sequence (Q9NXA8 whole entry, looked up): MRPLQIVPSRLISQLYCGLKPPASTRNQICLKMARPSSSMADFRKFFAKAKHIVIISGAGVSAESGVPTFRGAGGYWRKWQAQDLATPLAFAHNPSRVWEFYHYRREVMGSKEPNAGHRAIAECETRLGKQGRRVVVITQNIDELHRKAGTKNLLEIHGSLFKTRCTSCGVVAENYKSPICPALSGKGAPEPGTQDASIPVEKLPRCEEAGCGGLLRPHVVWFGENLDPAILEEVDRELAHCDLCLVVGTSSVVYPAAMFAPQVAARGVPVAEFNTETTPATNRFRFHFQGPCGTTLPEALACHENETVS
ERAP1 inh – human ERAP1 aminopeptidase inhibitors, primary screen, biochemical, single point, plate reader; Endoplasmic reticulum aminopeptidase 1 (Homo sapiens), Q9NZ08; recombinant ERAP1, Leu-AMC fluorescence, 60 min; inhibition, % at 10.7 µM; hit rate 0.15% among 340,000;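 active = mean replicate inhibition of at least 30%, or all replicates individually reaching that 30% level; inactive = mean below 30% and not every replicate reaching it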;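 also: 0% = neutral control wells and 100% = L-leucinethiol positive control wells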
* hit, by the source's call; · = no result given; ! = repeats disagree. Shown are actives, neighbours in structure and some others; about 3.3% of the full set was active somewhere.

SMILES	Casp6 inh	FGF22 binding	INS-1E GSIS act	SIRT5 block	ERAP1 inh
CCC/C=C/c1ccc(CN2C(C)C(=O)N(Cc3cn(CCC4OCCCO4)nn3)CCS2(=O)=O)cc1 (configuration not stated)	3	0	-29	22*	6
CCOc1cc(/C=N/NC(=O)c2cccnc2)ccc1OCC(=O)N(C)C	-2	44*	18	2	-4
O=C(O)c1cc(O)c2c(c1)C(=O)c1cccc(O)c1C2=O	40*	-1	·	18*	6
Cc1ccc(-n2nc3c(c2NC(=O)C2CC2)CS(=O)(=O)C3)cc1	-1	0	57*	-2	-4
O=C(Nc1cccc(N2C(=O)C3CCCCC3C2=O)c1)c1ccccc1 (configuration not stated)	10	0	3	0	-4
Cc1cc(C)n(C(=O)CNC(=O)c2cccc(Cl)c2)n1	-2	0	22	1	1
COc1ccc(-c2nc(-c3ccccn3)ncc2S(C)(=O)=O)cc1	1	0	10	-3	4
O=C(c1cnccn1)N1CC(=O)N2[C@H](C1)[C@@H](c1ccc(-c3cccc(F)c3)cc1)[C@@H]2CO	3	0	-2	-2	1
C/C(N)=C(/C#N)C(=O)CSc1cc(C)c2ccccc2n1	0	43*	-22	4	5
COC(=O)c1ccc(C)c(-n2c(=O)n(Cc3ccccc3)c(=O)c3[nH]cnc32)c1	2	0	44*	0	1
O=C(COC(=O)CNC(=O)c1ccccc1)NC(=O)NC1CCCCC1	0	0	-8	23*	-6
COc1ccc(OC)c(N(CC(=O)Nc2cccnc2)S(=O)(=O)c2ccccc2)c1	-3	·	-21	-1	-5
CC(C)NS(=O)(=O)c1ccc(OCC(=O)Nc2ccc3c(c2)OCO3)cc1	1	0	8	-4	-4
CCN(CC)C(=O)CSc1nc(-c2ccccc2)cc(=O)[nH]1	0	0	·	-3	4
Cc1noc(C)c1S(=O)(=O)N(C)C[C@H]1OCCCC[C@@H](C)Oc2ccc(NS(=O)(=O)c3ccc(F)cc3)cc2C(=O)N([C@@H](C)CO)C[C@@H]1C	·	0	-22	·	·
CO[C@H]1CN(C)C(=O)c2ccc(NC(=O)Nc3c(C)noc3C)cc2OC[C@@H](C)N(CC2CC2)C[C@H]1C	4	0	6	0	-10
CCCc1cc(=O)oc2cc(C)cc(OCC(=O)N[C@@H](CSCc3ccccc3)C(=O)O)c12	1	7.2*	·	·	25
CC1(C(=O)Nc2cccc(C(F)(F)F)c2)Cc2c(-c3cccc(C(F)(F)F)c3)ccnc2O1 (configuration not stated)	-1	1	-8	21*	-2
O=C(O)c1c2c(nc3ccc(S(=O)(=O)N4CCC(C(=O)NCc5ccccc5Cl)CC4)cc13)CCCC2	44*	0	-7	1	1
CCOC(=O)N1CCN(C(=O)/C(=C/c2cccs2)NC(=O)c2cccs2)CC1	1	0	0	17*	6
O=C(COC(=O)c1nc(Cl)ccc1Cl)c1ccccc1Cl	3	0	6	1	4
COc1cccc(-c2ccc([C@H]3[C@@H](CO)N(C(=O)c4ccccn4)[C@H]3C#N)cc2)c1	-3	0	8	-23	-2
C[C@H]1CCCCO[C@H](CN(C)S(C)(=O)=O)[C@@H](C)CN([C@@H](C)CO)C(=O)c2cc(N(C)C)ccc2O1	·	·	19	·	·
CCCC(=O)Nc1ccc2c(c1)C(=O)N(C)C[C@@H](OC)[C@@H](C)CN(C(C)=O)[C@H](C)CO2	1	0	12	1	1
S=C(NCc1ccccc1Cl)NC1CCCC1	3	43*	-12	0	-2
SMILES	Casp6 inh	FGF22 binding	INS-1E GSIS act	SIRT5 block	ERAP1 inh
COC(=O)c1ccc(NC(=O)CNCc2ccncc2)cc1	·	·	-1	·	·
CCCNC(=O)Nc1ccc2c(c1)OC[C@H](C)N(C(=O)C1CCC1)C[C@H](C)[C@H](OC)CN(C)C2=O	2	0	10	-3	0
CC1(C)CC[C@]2(C(=O)O[C@@H]3OC(CO)[C@@H](O)[C@H](O)[C@H]3O)CC[C@]3(C)C(=CCC4[C@@]5(C)CC[C@H](O[C@@H]6OC(C(=O)O)[C@@H](O)[C@H](O)[C@H]6O)C(C)(C)C5CC[C@]43C)[C@@H]2C1 (some centres not stated)	3	-1	9	-1	-1
O=C(/C=C/c1ccccc1)N1CCC(c2ccccc2)C1 (configuration not stated)	-1	0	·	·	4
COC(=O)CC/C(=N/Nc1ccc(Cl)c(Cl)c1)C(=O)OC	-3	43*	0	8	19
C[C@H](CO)N1C[C@H](C)[C@@H](CN(C)S(C)(=O)=O)Oc2ccc(NC(=O)CCCN(C)C)cc2C1=O	-1	·	21	-2	2
Cc1ccc(C(=O)CSc2nn3c(=O)c(C(C)(C)C)nnc3s2)cc1	·	·	-1	·	·
Cc1ccc(Oc2ncc(-c3ccc(Cl)cc3)cn2)cc1	·	·	46*	·	·
C#CCOCCOCCOCCNc1nc(N2CCN(C(=O)CCCCCCCCCCNC(=O)Cn3cc(C[C@@H](C)O)nn3)CC2)nc(N2CCN(C(=O)CCCCCCCCCCNC(=O)[C@@H](CCC(=O)O)n3cc(CCCCCN)nn3)CC2)n1	-9	-1	·	3	-5
CSc1nc2c(c(=O)[nH]1)C(c1ccc(F)cc1)CC(=O)N2 (configuration not stated)	-2	43*	13	-6	-6
COc1ccc(C2=NN(C(=O)CSc3nnc(C)n3C)C(c3ccco3)C2)cc1 (configuration not stated)	-6	43*	5	6	4
O=C(NCc1cccnc1)c1ccc(Cn2c(=S)[nH]c3ccc(Br)cc3c2=O)cc1	-5	0	-13	16*	-5
COc1ccc(Oc2nc(-c3ccccc3)ncc2C(=O)O)cc1	0	43*	3	-2	-2
COc1ccc(CN(C)C[C@@H]2Oc3ccc(NC(=O)NC4CCCCC4)cc3CC(=O)N([C@@H](C)CO)C[C@H]2C)cc1	-3	0	-24	7	-1
C=CCSc1nc(=O)n2ccccc2n1	-7	0	17	-3	-2
COC(=O)c1cccc(N/C=C(\[N+](=O)[O-])S(=O)(=O)c2ccccc2)c1	6	0	51*	4	1
C[C@@H]1CN([C@@H](C)CO)C(=O)c2cc(NC(=O)Nc3ccc(C(F)(F)F)cc3)ccc2O[C@@H]1CN(C)S(=O)(=O)c1ccc(Cl)cc1	1	0	-31	5	1
O=S(=O)(c1cc(C(F)(F)F)ccc1Cl)N1CCN(Cc2ccc(OCCO)cc2)CC1	-5	0	·	-1	2
